# Source: PubChem (several laboratories)
# Rpn11 block: Rpn11 (PSMD14) deubiquitinase inhibitors, primary screen, biochemical, fluorescence polarization, uHTS; AID 588493, 2011; 26S proteasome non-ATPase regulatory subunit 14 (Homo sapiens), O00487; human 26S proteasome, Ub4-pepOG fluorescence polarization; 20S core pre-blocked with epoxomicin; 360,000 compounds, 0.59% hits; inhibition, % at 20 µM;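 active means inhibition at 20 µM, scaled to each plate's controls, above about 33%, limit read from the data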
# PHOSPHO1 block: PubChem AID 1565; Phosphoethanolamine/phosphocholine phosphatase (Homo sapiens), Q8TCT1; inhibition, % at 13.3 µM; 290,000 compounds, 1.1% hits; recombinant PHOSPHO1, absorbance phosphatase assay; in the data active means inhibition above about 60%
# NRP1-CendR mod: modulators of CendR peptide binding to NRP-1, primary screen, biochemical, fluorescence polarization, uHTS | Neuropilin-1 (Homo sapiens), O14786 | FAM-RPARPAR peptide binding to NRP-1 | 360,000 compounds, 0.85% hits | AID 602438, 2012 | inhibition, % at 25 µM;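 active means inhibition or corrected inhibition above about 18%, plus a signal ratio from 0.5 to 1.5, limit read from the data, passing the limit was not always enough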
# TPT1 inhibitor: Candida albicans TPT1 enzyme inhibitors, primary screen, biochemical, fluorescence polarization; recombinant caTPT1, FP RNA substrate dephosphorylation; inhibition, % at 5 µM; 300,000 compounds, 0.81% hits;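 active means inhibition above the mean of all tested compounds plus 3 SD, set per screening campaign, cut at about 24% in these data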
# CTSL1 counter: Fasciola hepatica cathepsin L1 inhibitors, primary screen, counter-screen for PFM18AAP inhibitor project, biochemical, QFRET, fluorogenic peptide substrate; recombinant F. hepatica cathepsin L1, Z-Leu-Arg-MCA fluorescence; inhibition, % at 5.96 µM; 300,000 compounds, 0.49% hits;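 active means inhibition above the mean of all tested compounds plus 3 SD, set per screening campaign, cut at about 17% in these data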
# HNF4A DNA FP: change in binding of human HNF4A to DNA, primary screen, biochemical, fluorescence polarization, FITC-DNA | Hepatocyte nuclear factor 4-alpha (Homo sapiens), P41235 | 1 h | activity change, % at 10 µM | 360,000 compounds, 0.3% hits | AID 1224865, 2016; in the data active means activity change above about 30%, passing the limit was not always enough
# Target sequence (P41235 whole entry, looked up): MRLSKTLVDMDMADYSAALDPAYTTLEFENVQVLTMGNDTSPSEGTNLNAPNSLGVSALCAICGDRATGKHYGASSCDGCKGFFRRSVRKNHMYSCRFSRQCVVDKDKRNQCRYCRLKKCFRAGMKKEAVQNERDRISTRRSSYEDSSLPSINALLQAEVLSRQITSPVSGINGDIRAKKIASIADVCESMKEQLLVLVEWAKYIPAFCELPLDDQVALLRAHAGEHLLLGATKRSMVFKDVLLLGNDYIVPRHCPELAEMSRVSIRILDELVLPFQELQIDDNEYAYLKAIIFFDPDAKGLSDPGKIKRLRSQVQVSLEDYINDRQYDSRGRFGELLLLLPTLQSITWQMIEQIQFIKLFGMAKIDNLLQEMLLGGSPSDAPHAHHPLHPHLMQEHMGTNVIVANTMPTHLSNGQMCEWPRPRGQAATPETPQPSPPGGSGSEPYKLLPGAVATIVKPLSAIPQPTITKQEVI
# A number is an active result; . = inactive; / = no result given. Most compounds without a hit are left out; they make up all but 3.3% or so of the library.
SMILES,Rpn11 block,PHOSPHO1 block,NRP1-CendR mod,TPT1 inhibitor,CTSL1 counter,HNF4A DNA FP
CSc1ncccc1C(=O)OCC(=O)NC1CCCCC1,.,/,23,/,/,.
CC(C)C(NC(=O)c1ccccc1)C(=O)NCC(c1ccccc1)N(C)C (centres undefined),.,.,.,.,.,.
CCOC(=O)c1c(CC(C)C)csc1NC=O,.,.,30,.,.,.
CCCCCCCCN1C(=O)[C@H](CC(=O)NCCc2ccccc2OC)C[C@@]2(C(=O)OCC)CCCC=C12,/,/,.,/,/,.
O=C(Cc1ccc(F)cc1)N1CCC(CC2CC(c3ccc(Cl)cc3)=NO2)(C(=O)NCC2CCCCC2)CC1 (centres undefined),.,.,25,.,.,.
Cc1occc1C(=O)NNC(=S)Nc1cccc([N+](=O)[O-])c1,.,88,.,.,.,.
Cc1ccc2nc(N3C(=O)C(O)=C(C(=O)c4cc5ccccc5o4)C3c3cccs3)sc2c1 (centres undefined),55.5,.,.,.,.,.
CCCOc1ccc(CCc2n[nH]c(=S)n2Cc2ccccc2)cc1,.,79,.,.,.,.
Cn1c(CC(=O)Nc2ccc(Cl)c(Cl)c2)nnc1SCC(=O)NCc1ccccc1,.,.,.,.,.,.
CN1CCN(C(=O)C2=C[C@@H](c3ccc(Br)cc3)C[C@@H](OCc3ccc(CO)cc3)O2)CC1,.,.,.,.,17,.
CCN(CC)CC#Cc1ccc(C)cc1,.,.,.,.,.,.
COC(=O)c1cccc(Nc2nc(-c3ccncc3)nc3ccccc23)c1,.,.,.,.,.,.
O=C1N=c2ccc(Br)cc2=C1c1sc(=S)n(NS(=O)(=O)c2ccccc2)c1O,.,.,.,.,28,.
CCOC(=O)C1CCN(C(=O)CCn2c(=O)oc3ccccc32)CC1,.,/,.,/,/,.
CCOC(=O)CC1C(=O)NCCN1c1nc2ccc(C)cn2c(=O)c1/C=C1\SC(=S)N(CC(C)C)C1=O (centres undefined),/,.,.,122,.,.
CCOc1ccccc1C1CC(c2cccs2)=NN1S(C)(=O)=O (centres undefined),.,.,.,.,.,.
c1ccc(-c2cc(NCCN3CCCCC3)c3ccccc3n2)cc1,.,.,.,.,.,.
CCOC(=O)C1=C(CSc2nccn2C)NC(=O)NC1c1ccc2c(c1)OCO2 (centres undefined),.,.,.,.,.,.
COc1ccc(C(C)NC(=O)C2C(=O)NC3(C)CC2c2ccccc2O3)cc1 (centres undefined),.,.,.,.,.,.
O=C1c2cc([N+](=O)[O-])cc3cc([N+](=O)[O-])cc(c23)C(=O)N1c1ccccn1,.,.,28,.,.,.
O=C(NCc1ccccc1)c1cc(C2CCCCN2C(=O)CCCc2ccccc2)on1 (centres undefined),.,/,.,/,/,.
CCOC(=O)[C@H]1[C@H]2COc3ccccc3[C@@H]2N2C(=O)[C@@H](C)NC(=O)[C@@]12C,.,/,28,/,/,.
O=c1c(Cc2ccc(F)cc2)c(O)ccn1CCCN1CCOCC1,.,.,.,.,.,.
Cc1ccccc1Nc1nc(CSc2nnc(-c3ccoc3C)n2C)cs1,.,69,.,.,.,.
O=C1Nc2ccc(Br)cc2/C1=C/C1CC=CCC1 (centres undefined),.,.,.,.,27.6,.
SMILES,Rpn11 block,PHOSPHO1 block,NRP1-CendR mod,TPT1 inhibitor,CTSL1 counter,HNF4A DNA FP
COc1cc2ccccc2cc1C(=O)N1CCN(c2ccccc2O)CC1,.,/,.,/,/,.
NS(=O)(=O)c1ccc(CCNC(=O)c2cc([N+](=O)[O-])ccc2N2CCOCC2)cc1,.,/,.,/,/,.
COc1ccc(CCNC2=CC(=O)CCC2)cc1OC,.,/,.,/,/,.
COc1cc(CNc2ncnc3c2ncn3[C@H]2CN(Cc3ccccc3)C[C@@H](COC(C)=O)O2)cc(OC)c1OC,.,/,.,/,/,.
NC(=O)c1c(/N=C/c2cccnc2)sc2c1CCCC2,.,77,.,.,.,.
Cc1occc1C(=O)N1N=C(C2CC2)CC1(O)C(F)(F)F (centres undefined),.,.,33.9,.,.,.
Cc1ccc(-n2nnnc2SCC(=O)c2cc(C)n(CC3CCCO3)c2C)cc1 (centres undefined),.,74.4,.,.,.,.
CCOP(=O)(OCC)C(NC(=O)c1cc([N+](=O)[O-])cc([N+](=O)[O-])c1)C(F)(F)F (centres undefined),.,.,.,.,40,.
Cc1ccc(C)n1-c1sc2c(c1C#N)CCCC2,.,.,.,.,.,.
Cc1ccc(F)c(NC(=O)C2CCCCC2C(=O)O)c1 (centres undefined),.,.,.,.,.,.
Cc1ccc(S(=O)(=O)C[C@@H]2OC[C@H](Cc3ccccc3)N2S(=O)(=O)c2ccc(C)cc2)cc1,/,/,.,/,/,.
Cc1cc(/C=C2/SC(=O)NC2=O)c(C)n1-c1ccc(N2CCOCC2)cc1,.,.,.,.,.,.
CC(C)C[C@@H](CSc1ccc(Br)cc1)N1CCN(CC(C)C)CCC1=O,.,.,21,.,.,.
O=C(CNC(=O)C1CCCCC1)OCn1nnc2ccccc2c1=O,.,.,.,.,55.7,.
O=C(CNC(=O)c1ccccc1)NCCCSc1ccccc1,.,/,27,/,/,.
COc1ccccc1N1CCN(C(=O)c2ccc3c(=O)n(Cc4ccco4)c(=S)[nH]c3c2)CC1,.,82,.,.,.,.
CCN(CC)c1ccc(C(=S)N2CCN(c3ccccc3)CC2)cc1,.,74.0,.,.,.,.
CN1CCN(C(=O)C2=C[C@@H](c3ccccc3)C[C@@H](OCc3ccc(CO)cc3)O2)CC1,.,.,.,.,.,.
CC(OC(=O)Cc1c[nH]c2ccccc12)C(=O)c1ccccc1 (centres undefined),.,/,.,/,/,.
OC(CN1CCN(c2ccccc2)CC1)Cn1c2ccccc2c2ccccc21 (centres undefined),.,.,25,.,.,.
COc1ccc(/C=C/C(=O)O)cc1S(=O)(=O)N1CCCC1,.,.,.,.,.,.
CCOC(=O)CNC(=O)Nc1ccccc1C(=O)OC,.,.,.,.,.,.
c1ccc(Cc2nnc3sc(-c4ccco4)nn23)cc1,.,96,.,.,.,.
O=C(NCCS(=O)(=O)N1CCN(c2ccccc2)CC1)C1CCCCC1,.,/,.,/,/,.
COC(=O)C(NC(=O)CCC(=O)NC(C(=O)OC)c1ccccc1)c1ccccc1 (centres undefined),.,.,.,.,.,.
C=CCCC(=O)Nc1nc(C)c(-c2csc(Nc3cc(Cl)ccc3OC)n2)s1,.,98.7,.,.,.,.
O=C(O)c1cc(NC(=O)c2cccc(N3C(=O)c4ccccc4C3=O)c2)cc(C(=O)O)c1,.,.,.,.,.,.
Cc1ccc(C(=O)NN2CCOCC2)cc1[N+](=O)[O-],.,.,.,.,.,.
